From PubChem BioAssay AID1851 (National Center for Advancing Translational Sciences (NCATS), 2009)
Where “and” joins values, the source holds several entries; their conditions need not be identical. Equal values may be shown once. Out of some 16,000 compounds screened, about 5,800 (36%) were called active. Roughly 23% stayed inconclusive and do not appear here. The call rests on the fitted dose curve; in most records, active means well fitted curve in the direction sought with a large enough effect; inconclusive means small, poorly fitted or top-dose-only effect, or effect the other way; inactive means no such curve, though single readings can be large or run the other way. This is one part of the list.

Target: Cytochrome P450 2C19 (Homo sapiens) (UniProt P33261)
Sequence (P33261 whole entry, looked up): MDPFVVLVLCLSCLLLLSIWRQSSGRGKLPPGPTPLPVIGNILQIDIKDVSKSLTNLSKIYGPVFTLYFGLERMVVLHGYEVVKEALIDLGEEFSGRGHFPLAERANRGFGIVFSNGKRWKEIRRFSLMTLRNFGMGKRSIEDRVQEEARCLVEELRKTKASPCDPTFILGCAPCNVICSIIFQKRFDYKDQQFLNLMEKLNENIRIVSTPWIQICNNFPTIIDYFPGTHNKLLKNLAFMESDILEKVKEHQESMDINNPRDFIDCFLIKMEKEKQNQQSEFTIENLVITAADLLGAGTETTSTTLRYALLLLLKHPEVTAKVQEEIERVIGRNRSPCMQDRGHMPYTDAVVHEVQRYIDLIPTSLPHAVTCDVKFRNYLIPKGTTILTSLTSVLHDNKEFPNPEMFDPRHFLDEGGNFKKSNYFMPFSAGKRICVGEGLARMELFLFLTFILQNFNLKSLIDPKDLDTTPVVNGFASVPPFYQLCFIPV
Experiment: Cytochrome panel assay with activity outcomes
Conditions: recombinant CYP, pro-luciferin dealkylation, luminescence, p450-cyp2c19; series mostly up to 57.1 µM; activity, negative = inhibition: at the top concentration
On the % scale 0 is the no-effect control and ±100 the full control effect.

| Compound | activity, negative = inhibition | AC50 |
| --- | --- | --- |
| COc1cc2c(cc1OC)-c1cc(NCc3ccccn3)nc(=O)n1CC2 | 7.74% (inactive) | – |
| CC(=O)c1cccc(NC(=O)CCC2CCCC2)c1 | – | 3.55 µM (active) |
| C/C(CCN1CCCc2nc(C)c(C)cc21)=N\O[C@@H](C)c1cn([C@H](CO)Cc2ccccc2)nn1 | -18.6% [at 11.4 µM] (inactive) and 31.1% [at 11.4 µM] (inactive) | – |
| CN1C(=O)C(CC(N)=O)N(NC(=O)c2ccc(Cl)cc2)C1=S (stereo unspecified) | – | inactive |
| O=C(NCCN1CCOCC1)c1csc2c1CCCCC2 | – | 28.2 µM (active) |
| C=CCOc1c2ccc(C(=O)NC3CCCc4ccccc43)cc2nn1C (stereo unspecified) | -27.6% (inactive) | – |
| COc1ccccc1-c1cc(C(=O)Nc2cc(C)n(Cc3ccc(Cl)cc3)n2)no1 | – | 2.51 µM (active) |
| Cc1cccc(NC(=O)CSc2nnc(-c3ccco3)c(-c3ccco3)n2)c1C | – | 2.24 µM (active) |
| CN(C)c1ncnc2c1ncn2CCn1cnc2c(N(C)C)ncnc21 | 27.8% [at 11.4 µM] (inactive) | – |
| N#Cc1c[nH]n2c(=O)c3c(nc12)CCCC3 | -4.58% (inactive) | – |
| CN1CC[C@@]2(CCN3CCc4c(oc5ccccc45)[C@@H]3C2)N(C)C1=O | -17.7% (inactive) | – |
| CCN1C(=O)[C@H]2[C@H]3[C@H](O)[C@H](O)C/C(=N/O[C@@H]4O[C@@H](COC(C)=O)[C@@H](OC(C)=O)[C@@H](OC(C)=O)[C@H]4OC(C)=O)[C@@H]3CC[C@@H]2C1=O | 13.6% [at 11.4 µM] (inactive) | – |
| CN(C)S(=O)(=O)c1cc([N+](=O)[O-])ccc1N1CCCCCC1 | – | 5.01 µM (active) |
| COc1cnc(-c2ccccn2)nc1Oc1ccc(Cl)c2ccccc12 | – | 14.1 µM (active) |
| CCc1cccc2c(C=C(C#N)C#N)cn(CC(=O)N3CCCC3)c12 | 53.7% (inactive) | – |
| CC(C)(C)c1ccc(CN(Cc2ccco2)Cc2nnnn2C2CCCC2)cc1 | – | 2.24 µM (active) |
| O=C(O)c1cc(-c2ccncc2)nc2ccccc12 | 15.6% [at 11.4 µM] (inactive) | – |
| CS(=O)(=O)Nc1cccc(-c2nc(Nc3ccc(F)cc3)c3ccccc3n2)c1 | – | 7.94 µM (active) |
| CCOC(=O)CCN1C(=O)[C@H]2[C@@H]3[C@H](O)[C@H](O)CC(=O)[C@H]3CC[C@H]2C1=O | -31.9% [at 11.4 µM] (inactive) | – |
| O[C@H](C[C@@H]1CCCCN1)c1ccc2c(c1)oc1ccccc12 | -14.6% [at 11.4 µM] (inactive) | – |
| CCc1nc(SCC(=O)NCCc2ccccc2)c2oc3ccccc3c2n1 | – | 0.562 µM (active) |
| COc1ccc2cc3cc(C(=O)NCCN4CCN(c5ccccc5F)CC4)oc3nc2c1 | – | 28.2 µM (active) |
| Cc1cc(N2CCOCC2)nc2ccc(Cc3ccc4nc(N5CCOCC5)cc(C)c4c3)cc12 | -39.6% [at 11.4 µM] (inactive) | – |

| Compound | activity, negative = inhibition | AC50 |
| --- | --- | --- |
| Cc1noc(C)c1-c1nccc(N2CCN(C)CC2)n1 | -29.2% (inactive) | – |
| Nc1ncnc2c1nc(Br)n2[C@@H]1O[C@H]2COP(=O)(O)O[C@@H]2[C@H]1O | 10.5% (inactive) | – |
| CC(C)Cn1cnc2c(Sc3c([N+](=O)[O-])ncn3C)nc(N)nc21 | 17.8% [at 11.4 µM] (inactive) | – |
| COCCCNC(=O)C(=O)N/N=C/c1ccc(OCC(=O)Nc2cccc(Cl)c2C)c(OC)c1 | – | 31.6 µM (active) |
| O=C(Nc1ccccc1Cl)c1ccn[nH]1 | 14.8% (inactive) | – |
| CCc1ccc2c(c1)cc(CN(C(=S)Nc1cccc(C)c1)C1CC1)c1nnnn12 | – | 2.24 µM (active) |
| O=C(c1cccc(F)c1)N1CCC2(CCCN(Cc3ccncc3)C2)CC1 | – | 10 µM (active) |
| CCCN(CCC)CCCNC(=O)CS(=O)Cc1nc(-c2ccc(OC)c(OC)c2)oc1C (stereo unspecified) | -24.7% (inactive) | – |
| Cn1cc(/C=N/n2cnc3scc(-c4ccccc4)c3c2=O)c2ccccc21 | – | 8.91 µM (active) |
| Cc1c(NC(=O)Nc2c(Cl)cccc2Cl)c(=O)n(-c2ccccc2)n1C | 10.7% [at 11.4 µM] (inactive) | – |
| CCOC(=O)c1cc2c(C)n(-c3ccc(C)cc3)c(C)c2ccc1=O | – | 14.1 µM (active) |
| COCCn1c(=O)c(-c2ccccc2)nc2cnc(Nc3cccc(OC)c3)nc21 | -19% (inactive) | – |
| CCOC(=O)c1cc(-c2ccccc2)sc1NC(=O)c1ccc(OC)cc1 | – | 7.94 µM (active) |
| CCc1ccc(N/C(SCc2ccccc2C)=C(/C#N)C(=O)NCc2ccco2)cc1 | – | 2.82 µM (active) |
| Cc1ccc(NC(=O)Nc2ncccc2C)cc1 | – | 15.8 µM (active) |
| N[C@H](C(=O)O)c1ccc(C(=O)O)cc1 | 53.2% (inactive) | – |
| CCCNC(=O)OC[C@@H]1O[C@H](CCON=C(C)C)C=C[C@@H]1Oc1ccc(OC)cc1 | -39.5% [at 11.4 µM] (inactive) | – |
| O=C(N/N=C/c1cccc(Oc2ccccc2)c1)c1cccc(Br)c1 | – | 2.24 µM (active) |
| CC1(C)CC2(CC(c3cccs3)c3cc(Cl)c(O)cc3O2)NC(=S)N1 (stereo unspecified) | – | 2.82 µM (active) |
| O=C(NCc1ccccc1)c1onc(CSc2ccc(F)cc2)c1C(=O)NCCCN1CCOCC1 | – | 12.6 µM (active) |
| O=C1c2ccccc2C(=O)N1CCSC(=S)N1CCOCC1 | – | 1.58 µM (active) |
| Cc1ccccc1Oc1ncnc2oc(-c3ccccc3)cc12 | – | 3.98 µM (active) |
| Clc1ccc(/C=N/c2c(-c3ccc(Cl)cc3)nc3n2CCS3)cc1 | – | 14.1 µM (active) |

| Compound | activity, negative = inhibition | AC50 |
| --- | --- | --- |
| CCNc1ncc2nc(-c3cc(F)cc(F)c3)c(=O)n(Cc3cccs3)c2n1 | 2.98% (inactive) | – |
| COc1ccccc1C(=O)N/C(=C/c1ccc(Br)cc1)C(=O)NCC(=O)O | – | 25.1 µM (active) |
| NC(=O)C[C@H](NC(=O)Cc1ccc(O)cc1O)C(=O)O | 31.1% (inactive) | – |
| COc1ccc(Nc2cc(C(=O)NCCCN3CCN(C)CC3)c3ccccc3n2)cc1 | – | inactive |
| CC(=O)Nc1cccc(NC(=O)C2CCCN2C(=O)Nc2ccccc2C)c1 (stereo unspecified) | -15.2% (inactive) | – |
| Cn1c(C(F)(F)F)nc2c(=O)oc3ccccc3c21 | -18.7% (inactive) | – |
| COc1ccc(O)c(/C=N/NC(=O)CSc2nnc(C)n2-c2ccccc2)c1 | -22.6% (inactive) | – |
| C/C(=N/NS(=O)(=O)c1ccc(C)cc1)c1cccc(NC(=O)c2cccc(Cl)c2)c1 | – | 2 µM (active) |
| C[N+](C)(C)CCO | -4.75% (inactive) | – |
| COC(=O)[C@@]1(Cc2ccc(OC)cc2)[C@H]2c3cc(C(=O)N4CCCC4)n(Cc4cc(F)cc5c4OCOC5)c3C[C@H]2CN1C(=O)c1ccccc1 | – | 7.94 µM (active) |
| O=C1C[C@H]2C(=O)[C@@H]1[C@@H](C(=O)O)[C@H]2C(=O)O | -11.8% [at 11.4 µM] (inactive) | – |
| O=C(O)CSc1nc2ccccc2[nH]1 | 5.01% [at 11.4 µM] (inactive) | – |
| O=C(NCCNS(=O)(=O)c1ccc(Cl)cc1)c1cc(OCC(F)(F)F)ccc1OCC(F)(F)F | – | 2.51 µM (active) |
| Cc1cc(Br)cc(C)c1OCCCCN(C)C | -23.4% (inactive) | – |
| COc1ccc(OC)c(NC(=O)[C@H]2CC=CC[C@H]2C(=O)O)c1 | -9.87% (inactive) | – |
| CN1CCN(c2ncncc2-c2cccnc2)CC1 | 25.5% (inactive) | – |
| COc1ccccc1OCC(=O)N/N=C1/SCC(=O)N1Cc1ccccc1 | – | 14.1 µM (active) |
| COc1cc2c(cc1OC)C(C(=O)N1CCN(c3ccccn3)CC1)C(c1cccs1)N(C)C2=O (stereo unspecified) | -24.5% (inactive) | – |
| NS(=O)(=O)c1ccc(NCc2nc3ccccc3[nH]2)cc1 | 39.2% [at 11.4 µM] (inactive) | – |
| CCOC(=O)c1[nH]c(C)c(C(=O)OCC(=O)N2c3ccccc3CC2C)c1C (stereo unspecified) | – | 11.2 µM (active) |
| O=C(C1CCN(S(=O)(=O)c2cccc3nsnc23)CC1)N1CCc2ccccc21 | – | 14.1 µM (active) |
| O=C(c1ccco1)N1CCC2(CC1)CCN(c1ccccc1)CC2 | -29.3% (inactive) | – |
| CCCCn1nnnc1SCC(=O)c1cc(Cl)ccc1OC | – | 0.0708 µM (active) |

| Compound | activity, negative = inhibition | AC50 |
| --- | --- | --- |
| CC(=O)c1c(C)[nH]c(C(=O)COc2ccc(C#N)cc2)c1C | – | 8.91 µM (active) |
| Cc1cc(NC(=O)c2c(F)cccc2F)n(-c2nc3ccccc3[nH]2)n1 | – | 11.2 µM (active) |
| CCCCCNCc1cccc(Br)c1 | – | 11.2 µM (active) |
| CCOC(=O)COc1cc(OCC(=O)OCC)c2c(=O)cc(-c3ccccc3)oc2c1 | – | 14.1 µM (active) |
| Cc1cc(Cl)nc2ccc(Cc3ccc4nc(Cl)cc(C)c4c3)cc12 | – | 0.501 µM (active) |
| C#CCCCO/N=C1/C[C@@H](O)[C@@H](O)[C@@H]2[C@@H]3C(=O)N([C@@H](C)c4ccccc4)C(=O)[C@H]3CC[C@H]12 | -27.2% [at 11.4 µM] (inactive) | – |
| CCC(=O)NC(NC(=O)CC)C(Cl)Cl | 3.92% (inactive) | – |
| CNC(=O)C(=O)NCCc1ccc(Cl)cc1 | – | 1.12 µM (active) |
| O=C(c1cc(C(F)(F)F)cc(C(F)(F)F)c1)N1CCC2(CCN(Cc3nccs3)CC2)CC1 | -44.9% (inactive) | – |
| COc1cccc(-c2cncnc2NCc2cccs2)c1 | – | 0.631 µM (active) |
| COc1cccc(-c2cc(NCc3cccnc3)ncn2)c1 | – | 10 µM (active) |
| CCOC(=O)C1=C(O)/C(=C/c2cc(OC)c(OC)c(OC)c2)N=C1C | -19.3% (inactive) | – |
| CN(C(=O)CC(NC(=O)c1ccccc1)(c1ccccc1)c1ccccc1)c1ccccc1 | – | 11.2 µM (active) |
| O=C1CSC2(CCN(CCCN3c4ccccc4Sc4ccc(Cl)cc43)CC2)N1 | -35% [at 11.4 µM] (inactive) | – |
| O=C(NCCc1ccc(Cl)cc1)Nc1cccc(Cl)c1 | – | 0.891 µM (active) |
| O=c1c(-c2cc(F)cc(F)c2)nc2cnc(N3CCOCC3)nc2n1-c1ccccc1 | -8.88% (inactive) | – |
| CNc1cc(-c2c(C)noc2C)ncn1 | -0.312% (inactive) | – |
| COc1ncc2nc(-c3ccccc3)c(=O)n(-c3ccccc3)c2n1 | -27.6% (inactive) | – |
| O=C(O)[C@@H]1Cc2c([nH]c3ccccc23)[C@@H](CCCCO)N1 | 17.4% [at 11.4 µM] (inactive) | – |
| Cc1cccc(Oc2coc3cc(OC(=O)c4cccs4)ccc3c2=O)c1 | – | 3.98 µM (active) |
| CN1CCN(c2ncnc3ccc(-c4cccc(C#N)c4)cc23)CC1 | -31.3% (inactive) | – |
| CC(=O)OC[C@H]1O[C@@H](O/N=C(\C)CCN2CCc3nc(-c4ccccc4)c(-c4ccccc4)cc3C2)[C@H](OC(C)=O)[C@@H](OC(C)=O)[C@H]1OC(C)=O | 6.61% [at 11.4 µM] (inactive) | – |
